Measured values reported in the supplement of paper PMC10981050.
Where “and” joins values, the source holds several entries; their conditions need not be identical. Equal entries are not always repeated. Structures can show the parent of a compound that is named as a salt.

The compounds below were run on K562 (assay: cell viability relative to vehicle control; higher = less cytotoxic). Conditions: 10 µM; SRSF2 genotype: SRSF2 P95H/wt.
How it was run: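 Screening covered the Selleck bioactive, kinase and epigenetic probe libraries, less identity-inconsistent compounds, on CRISPR-edited mutant clones and isogenic wild-type clones of four leukaemia lines. Cells, at 2000 per well in 50 µL medium, received a single 10 µM acoustically dispensed dose. After 48 h the supernatant was removed and CellTiter-Glo luminescence was read. Viability was analysed in Genedata Screener as percent of the on-plate vehicle control.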
`CCOc1ccc2ccccc2c1C(=O)N[C@@H]1C(=O)N2[C@@H]1SC(C)(C)[C@@H]2C(=O)O` [Nafcillin Sodium] showed a cell viability of 106%.
With `C[C@@H](O)[C@H]1C(=O)N2C(C(=O)O)=C(S[C@@H]3CN[C@H](CNS(N)(=O)=O)C3)[C@H](C)[C@H]12` [Doripenem Hydrate] the cell viability was 95.8% and 101%.
For `NC(=O)c1ccc(-c2nc(-c3ccc4c(c3)OCCO4)c(-c3ccccn3)[nH]2)cc1`, the cell viability was 102% and 103%.
`O=C1CCc2c(ccc3ccccc23)O1` [Splitomicin] was tested, and the cell viability was 105% and 97%.
`Cc1nc(-c2cn3c(n2)-c2ccc(-c4cnn(C(C)(C)C(N)=O)c4)cc2OCC3)n(C(C)C)n1` was tested, and the cell viability was 74.5% and 79.4%.
With `CN(CCOc1ccc(NS(C)(=O)=O)cc1)CCc1ccc(NS(C)(=O)=O)cc1` [Dofetilide (Tikosyn)] the cell viability was 97.8% and 97%.
For `COC1CCN(C(=O)c2cc(Cc3n[nH]c(=O)c4ccccc34)ccc2F)CC1`, the cell viability was 78.6% and 83.8%.
For `Cc1[nH]c(=O)c(C#N)cc1-c1ccncc1` [Milrinone (Primacor)], the cell viability was 102% and 97.3%.
With `CC(C)C[C@H](NC(=O)[C@@H](NC(=O)c1cccc(-c2ccccc2)n1)[C@@H](C)O)B(O)O` the cell viability was 2.12% and 2.65%.
In the case of `CC(C)(C#N)c1cc(Cn2cncn2)cc(C(C)(C)C#N)c1` [Anastrozole], the cell viability is reported as 102% and 109%.
For `CC(ONC(=O)c1cc(C(F)(F)F)cc(C(F)(F)F)c1)C(=O)Nc1ccc(Cl)cc1` (stereo not drawn), the cell viability was 78.9% and 81%.
With `CS(=O)(=O)Nc1cc2occ(NC=O)c(=O)c2cc1Oc1ccccc1` [Iguratimod] the cell viability was 107% and 95.3%.
`CC1(C)CC[C@]2(C(=O)O)[C@H](O)C[C@]3(C)C(=CC[C@@H]4[C@@]5(C)CC[C@H](O)[C@@](C)(C=O)[C@@H]5CC[C@]43C)[C@@H]2C1` [Quillaic acid] was tested, and the cell viability was 96.1% and 95.3%.
`C[C@@H]1O[C@@H](O[C@H]2[C@H](O[C@H]3CC[C@@]4(C)[C@@H](CC[C@]5(C)[C@@H]4CC=C4[C@@H]6CC(C)(C)CC[C@]6(C(=O)O)CC[C@]45C)[C@]3(C)CO)OC[C@H](O[C@@H]3O[C@H](CO)[C@@H](O)[C@H](O)[C@H]3O)[C@@H]2O)[C@H](O)[C@H](O)[C@H]1O` [Pulsatilla saponin D] was tested, and the cell viability was 0.56% and 0.59%.
In the case of `C=C1CCC[C@]2(C)C=C3OC(=O)C(C)=C3C[C@@H]12` [Atractylenolide I], the cell viability is reported as 102% and 110%.
For `C#CCN[C@@H]1CCc2ccccc21` [Rasagiline mesylate], the cell viability was 98% and 105%.
`CN1CC[C@H](c2c(O)cc(O)c3c(=O)cc(-c4ccccc4Cl)oc23)[C@H](O)C1` [Flavopiridol (Alvocidib)] was tested, and the cell viability was 6.41% and 17.6%.
In the case of `O=C(O)[C@H]1CSC(c2nc3ccc(O)cc3s2)=N1` [D-Luciferin], the cell viability is reported as 90.6% and 83.7%.
With `CCCCCCOC(=O)c1cc(=O)c(O)c2c(O)c(O)c(OC)cc2c1` the cell viability was 14.8% and 16.8%.
For `CC1(C)OC(=O)C=C[C@]2(C)[C@H]3CC[C@@]4(C)[C@H](c5ccoc5)OC(=O)[C@H]5O[C@]54[C@]3(C)C(=O)C[C@@H]12` [Obacunone], the cell viability was 103% and 98.1%.
For `Cc1cc(/N=N/c2ccc(S(=O)(=O)Nc3ccccn3)cc2)c(N)cc1O`, the cell viability was 76.8% and 80.2%.
For `CC(C)OC(=O)CCC/C=C\C[C@@H]1[C@@H](CC[C@@H](O)CCc2ccccc2)[C@H](O)C[C@@H]1O` [Latanoprost], the cell viability was 93% and 96.4%.
In the case of `COc1c(O[C@@H]2O[C@H](CO)[C@@H](O)[C@H](O)[C@H]2O)cc2occ(-c3ccc(O)cc3)c(=O)c2c1O` [Tectoridin], the cell viability is reported as 93% and 87.4%.
`Cc1ccccc1C(OCCN(C)C)c1ccccc1` (stereo not drawn) [Orphenadrine citrate (Norflex)] was tested, and the cell viability was 96.7% and 92%.
For `CCCCCCCCCCCCCCCC(=O)O[C@@H]1[C@@H](O)[C@@H](O)[C@@H]([C@H](NC(=O)[C@@H]2C[C@@H](CCC)CN2C)[C@H](C)Cl)O[C@@H]1SC` [Clindamycin palmitate HCl], the cell viability was 90.7% and 98.9%.
In the case of `CN(C)c1ccc(-c2nc3ncc(Cl)c(N4CCN(CC(=O)Nc5nccs5)CC4)c3[nH]2)cc1`, the cell viability is reported as 95.8% and 101%.
`C[C@]12CC[C@@H]3c4ccc(O)cc4CC[C@H]3[C@@H]1CC[C@@H]2O` [Estradiol] was tested, and the cell viability was 97% and 94.8%.
`COc1cc(OCc2cccc(-c3ccccc3)c2C)cc(OC)c1CN1CCCC[C@H]1C(=O)O` [PD-1/PD-L1 inhibitor 1] was tested, and the cell viability was 87.3% and 92.7%.
